From PubChem BioAssay AID589 (National Center for Advancing Translational Sciences (NCATS), 2007)
The campaign covered roughly 59,000 compounds. About 6,200 (11%) were called active. Roughly 9% stayed inconclusive and do not appear here. Cut-off read from the data, not from the text of the source: active = max dye-equivalent concentration above about 10 nM; inconclusive = mostly about 1.1 nM to 9.6 nM; inactive = weaker than that. This excerpt belongs to a sample that is enriched for actives.

Assay: qHTS Assay for Spectroscopic Profiling in 4-MU Spectral Region
Details: compound autofluorescence, 340/450 nm, 4-MU equivalents; active compounds read high
Outline: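 Compounds in 100 mM Tris, pH 8.0, sat 15 min at room temperature before fluorescence was read at 340 nm excitation/450 nm emission; a per-plate six-point 4-MU standard curve converted signals to dye-equivalent concentration at each compound concentration.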

Structure (SMILES)	max dye-equivalent concentration
CC(C(=O)N1CCOCC1)N1c2cccc3cccc(c23)S1(=O)=O (stereo unspecified)	74 nM (active)
CCOC(=O)C1CCN(Cc2coc3ccc(Cl)cc3c2=O)CC1	inactive
O=C(NC(=O)c1ccc(Cl)c(Cl)c1)OC1CCS(=O)(=O)C1 (stereo unspecified)	inactive
Cc1oc2nc(SCC(=O)NCc3cccnc3)nc(N)c2c1C	inactive
CCOC(=O)CSc1nnc(NC(=O)c2cccc(S(=O)(=O)N3CCCC3)c2)s1	inactive
O=C1c2ccccc2C(=O)N1CCCSc1ccccc1	inactive
CC(=O)Nc1ccn(Cc2c(F)cccc2Cl)n1	inactive
COCCn1c(CN2CCC(Cc3ccccc3)CC2)nc2c1c(=O)n(C)c(=O)n2C	inactive
COc1ccc2[nH]c(=O)c(CN(Cc3nnnn3CCc3ccccc3)CC3CCCO3)cc2c1 (stereo unspecified)	360 nM (active)
Cc1ccc(/C(=C/CN2CCCC2)c2ccccn2)cc1	inactive
O=C(c1ccc2c(c1)C(=O)N(c1ccc(Cl)cc1)C2=O)N1CCN(c2ccccn2)CC1	inactive
O=C(c1ccncc1)N1CCC2(CCCN(C(c3ccccc3)c3ccccc3)C2)CC1	inactive
O=c1[nH]c(-c2ccccc2)c(-c2ccccc2)[nH]1	18 nM (active)
COc1ccc(OC)c(NC(=O)Cn2c(=O)oc3ccccc32)c1	inactive
CCOC(=O)C1CCN(C(=O)C2CCN(S(=O)(=O)N3CCCC3)CC2)CC1	inactive
CCCCC(CCC(=O)Nc1ccc(C(=O)OCC)cc1)C(=O)O (stereo unspecified)	inactive
CCOc1ccc(-c2nnc3ccc(SC)nn23)cc1	12 nM (active)
COc1ccc(CCn2c(NCCCN3CCOCC3)nc3c2c(=O)[nH]c(=O)n3C)cc1	inactive
CC(C)NS(=O)(=O)c1ccc(CCC(=O)N2CCOCC2)cc1	inactive
C/C(Cl)=C\Cn1c(Nc2cccc(C)c2)nc2c1c(=O)n(C)c(=O)n2C	inactive
COc1ccc(S(=O)(=O)Nc2ccc3c(c2)OCO3)cc1Cl	inactive
Cc1ccc(-n2nc(-c3ccco3)cc2C(=O)NCc2cccnc2)cc1	inactive
CCOC(=O)c1cc2ccccc2nc1C	inactive
CN(C)c1ccnc2sc3c(=O)n(Cc4ccccc4)cnc3c12	28 nM (active)

Structure (SMILES)	max dye-equivalent concentration
OCCCN1c2ccccc2Nc2nnc(-c3ccccc3)cc21	94 nM (active)
Cc1c(C(=O)N2CCOCC2)[nH]c2ccc(OCc3ccccc3)cc12	inactive
Nc1ccc(-c2nnc(-c3ccc(-c4ccccc4)cc3)o2)cc1	170 nM (active)
CCOC(=O)c1sc(NC(=S)n2cc(C)cn2)c(C(=O)OCC)c1C	inactive
CCOC(=O)c1c(C)oc2ccc(OCC(=O)N(CC)CC)cc12	inactive
CC1(C)CC(=O)NC=C(c2ccccc2)C1	inactive
O=C1c2ccccc2C(O)N1Cc1ccccc1 (stereo unspecified)	25 nM (active)
COCCCNC(=O)C1CC(=O)N(c2ccc(C)cc2)C1 (stereo unspecified)	inactive
Cc1ccc(Cc2nc(-c3cccc(C)c3)no2)cc1	inactive
COc1ccccc1CNC(=O)C1CCN(c2nc3ccccc3o2)CC1	inactive
O=C1CN(C(=O)COC(=O)C2CC(=O)N(Cc3ccco3)C2)c2ccccc2N1 (stereo unspecified)	inactive
Cc1ccc(C(=O)N(CN2CCCC2=O)c2ccc(F)cc2)cc1	inactive
COc1cc(OC)c(C(=O)NC2CC(C)(C)NC(C)(C)C2)cc1OC	inactive
OCCN1CCN(CC/C=C2\c3ccccc3Sc3ccc(C(F)(F)F)cc32)CC1	inactive
COCCCn1c(CCC(=O)O)ccc1-c1ccc(F)cc1	1600 nM (active)
O=C1CCCc2c1[nH]c1ccc(Br)cc21	inactive
O=S(=O)(O)c1ccc(O)c2ncccc12.O=S(=O)(O)c1ccc(O)c2ncccc12.[Zn]	inactive
O=C(CNC(=O)c1ccc(Cl)cc1Cl)NCC(=O)Nc1ccccc1N1CCOCC1	inactive
CC(=O)c1cccc(NC(=O)N2CCCC2C(=O)NCCC(C)C)c1 (stereo unspecified)	inactive
COCCNC(=O)C(c1ccc(C)o1)N(Cc1cccs1)C(=O)c1snc(C(N)=O)c1N (stereo unspecified)	110 nM (active)
COc1ccc(Cc2nnc(NC(=O)Cc3cccs3)s2)cc1	inactive
Cc1ccc(C(=O)NC2CCN(C(=O)N3CCOCC3)CC2)cc1	inactive
CCOCCCNS(=O)(=O)Cc1ccccc1	inactive
CCc1nnc(NS(=O)(=O)c2ccc(NS(=O)(=O)c3ccccc3)cc2)s1	inactive

Structure (SMILES)	max dye-equivalent concentration
Cn1nc(-c2ccc(N3CCOCC3)c(NC(=O)c3ccccc3)c2)c2ccccc2c1=O	inactive
CCC(=O)c1ccc(OCC(O)CN2CC(C)OC(C)C2)cc1 (stereo unspecified)	inactive
C=CCn1c(COc2ccccc2C)nnc1SCC(=O)O	inactive
CCOc1ccc(CNC(=O)C2CCC(=O)N2C2CCCC2)cc1OC (stereo unspecified)	inactive
CCCCOc1ccccc1/C=c1/sc2nc(-c3oc4ccccc4c3C)nn2c1=O	inactive
CC1(C)CCCC2=C1CC1C(=O)N(c3ccccc3)C(=O)C1C2 (stereo unspecified)	inactive
COc1ccc(OCc2cccc(C(=O)N3CCCC3)c2)cc1	19 nM (active)
CCC(=O)NC(=Nc1nc2ccccc2s1)NC(=O)CC	150 nM (active)
COc1ccccc1N1CCN(C(=O)CSc2nnc(-c3ccoc3C)o2)CC1	inactive
CCCCC(=O)Nc1ccc2c(c1)OCCO2	inactive
COc1ccccc1CCn1c(=O)c(-c2cn(C)c3ccccc23)nc2cncnc21	inactive
CCOC(=O)CSc1nc2c(sc(=S)n2CCc2ccccc2)c(=O)n1Cc1ccco1	inactive
CC(C)(C)NC(=O)NC(=O)COC(=O)Cn1c(C(F)(F)F)nc2ccccc21	inactive
O=C(c1csnn1)N1CCC[C@@]2(CCN(Cc3nccs3)C2)C1	inactive
O=C(NC(c1ccccc1)c1ccccc1)N1CCN(CCO)CC1	inactive
NCC(=O)[C@@H](O)[C@H](O)[C@H](O)CO	inactive
O/N=C1\CC2(Cc3nonc31)OCCO2	inactive
COc1ccc(-c2nn(-c3ccccc3)cc2C(=O)Nc2nc(CC(C)=O)ns2)cc1	inactive
CCC(C)(C)NC(=O)C(c1cccn1C)N(Cc1ccc(C)cc1)C(=O)Cn1nnc2ccccc21 (stereo unspecified)	inactive
CCCC(=O)N(CCc1ccccc1)Cc1nc2ccccc2c(=O)[nH]1	inactive
O=C(Nc1ccccc1)Nc1ccccc1C(=O)NCc1ccco1	inactive
Cc1ccccc1-n1c(SCC(=O)NCc2cccs2)nnc1-c1ccncc1	inactive
CCCc1nc2c3cnn(-c4cccc(Cl)c4)c3ncn2n1	inactive
